Test results published in PubChem BioAssay AID1159580 (chemical genetic matrix, 2015).
Screen size: about 5,500 compounds; about 2,000 (36%) were called active. Another 18% or so got no clear call; they are omitted. Rule as the data show it: active = normalized growth mostly below about 0.91 (no sharp cut-off); inconclusive = no clear call, values can overlap the other calls; inactive = mostly above about 0.92. Some of the results follow.

Test: chemical genetic growth profiling, strain panel (AID 1159580);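 also: tested at 20 µM; growth read once vehicle control cultures reached saturation at 30 °C; 1 = growth at the plate median or of vehicle wells; lower values mean less growth of the strain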
Settings: growth OD
[1] = S. cerevisiae deletion strains, locus YDL101C, strain DUN1, stronger effect = lower value
[2] = S. cerevisiae deletion strains, locus YHR030C, strain SLT2, stronger effect = lower value

Measured: normalized growth

C/C(=N/Nc1c(Cl)cc(Cl)cc1Cl)c1cc(F)ccc1OC(=O)c1ccccc1F
inactive: S. cerevisiae deletion strains, locus YAL013W, strain DEP1, stronger effect = lower value 0.99 | S. cerevisiae deletion strains, locus YBR229C, strain ROT2, stronger effect = lower value 0.978 | [1] 0.969 | S. cerevisiae deletion strains, locus YDL134C, strain PPH21, stronger effect = lower value 1.03 | S. cerevisiae deletion strains, locus YDR150W, strain NUM1, stronger effect = lower value 0.991 | S. cerevisiae deletion strains, locus YEL061C, strain CIN8, stronger effect = lower value 1.04 | S. cerevisiae deletion strains, locus YGR078C, strain PAC10, stronger effect = lower value 0.983 | [2] 1.04 | S. cerevisiae deletion strains, locus YHR087W, strain rtc3, stronger effect = lower value 0.978 | S. cerevisiae deletion strains, locus YJR043C, strain POL32, stronger effect = lower value 0.968 | S. cerevisiae deletion strains, locus YJR075W, strain HOC1, stronger effect = lower value 0.984 | S. cerevisiae deletion strains, locus YKL190W, strain CNB1, stronger effect = lower value 1.03 | S. cerevisiae deletion strains, locus YLR039C, strain RIC1, stronger effect = lower value 1.02 | S. cerevisiae deletion strains, locus YLR058C, strain SHM2 (second series), stronger effect = lower value 1.01 | S. cerevisiae deletion strains, locus YLR085C, strain ARP6, stronger effect = lower value 1.11 | S. cerevisiae deletion strains, locus YLR262C, strain YPT6, stronger effect = lower value 0.957 | S. cerevisiae deletion strains, locus YML094W, strain GIM5, stronger effect = lower value 1.01 | S. cerevisiae deletion strains, locus YMR219W, strain ESC1, stronger effect = lower value 0.966 | S. cerevisiae deletion strains, locus YMR263W, strain SAP30, stronger effect = lower value 0.996 | S. cerevisiae deletion strains, locus YNL128W, strain TEP1, stronger effect = lower value 1.03 | S. cerevisiae deletion strains, locus YNL153C, strain GIM3, stronger effect = lower value 0.953 | S. cerevisiae deletion strains, locus YNL298W, strain CLA4 (second series), stronger effect = lower value 1.07 | S. cerevisiae deletion strains, locus YNL322C, strain KRE1, stronger effect = lower value 1.01 | S. cerevisiae deletion strains, locus YNR030W, strain Alg12, stronger effect = lower value 1.03 | S. cerevisiae deletion strains, locus YOL006C, strain TOP1, stronger effect = lower value 1.06 | S. cerevisiae deletion strains, locus YPL055C, strain LGE1, stronger effect = lower value 0.981 | S. cerevisiae deletion strains, locus YPL241C, strain CIN2, stronger effect = lower value 0.972 | S. cerevisiae deletion strains, locus YPR135W, strain CTF4, stronger effect = lower value 0.962 | S. cerevisiae strains, strain wild type, stronger effect = lower value 1.03

C/C(=N/Nc1ccccc1)c1cc(Cl)cc(Cl)c1O
active: [2] 0.308 | S. cerevisiae deletion strains, locus YLR113W, strain HOG1, stronger effect = lower value 0.792 | S. cerevisiae deletion strains, locus YLR133W, strain CKI1, stronger effect = lower value 0.731 | S. cerevisiae deletion strains, locus YNL020C, strain ARK1, stronger effect = lower value 0.647 | S. cerevisiae deletion strains, locus YNL307C, strain MCK1 (second series), stronger effect = lower value 0.632 | S. cerevisiae deletion strains, locus YPL256C, strain CLN2, stronger effect = lower value 0.774
inactive: S. cerevisiae deletion strains, locus YAR019C, strain CDC15, stronger effect = lower value 0.964 | S. cerevisiae deletion strains, locus YBL105C, strain PKC1, stronger effect = lower value 0.977 | S. cerevisiae deletion strains, locus YBR135W, strain CKS1, stronger effect = lower value 0.954 | S. cerevisiae deletion strains, locus YBR136W, strain MEC1, stronger effect = lower value 0.954 | S. cerevisiae deletion strains, locus YBR160W, strain CDC28, stronger effect = lower value 0.958 | S. cerevisiae deletion strains, locus YDL017W, strain CDC7, stronger effect = lower value 0.964 | S. cerevisiae deletion strains, locus YDL028C, strain MPS1, stronger effect = lower value 0.967 | [1] 0.969 | S. cerevisiae deletion strains, locus YDL108W, strain KIN28, stronger effect = lower value 0.954 | S. cerevisiae deletion strains, locus YDL132W, strain cdc53, stronger effect = lower value 0.956 | S. cerevisiae deletion strains, locus YDL214C, strain PRR2, stronger effect = lower value 0.785 | S. cerevisiae deletion strains, locus YDR052C, strain DBF4, stronger effect = lower value 0.968 | S. cerevisiae deletion strains, locus YDR054C, strain cdc34, stronger effect = lower value 0.966 | S. cerevisiae deletion strains, locus YDR226W, strain ADK1, stronger effect = lower value 0.954 | S. cerevisiae deletion strains, locus YDR477W, strain SNF1, stronger effect = lower value 0.734 | S. cerevisiae deletion strains, locus YER123W, strain YCK3, stronger effect = lower value 0.734 | S. cerevisiae deletion strains, locus YER133W, strain GLC7, stronger effect = lower value 0.825 | S. cerevisiae deletion strains, locus YFL009W, strain cdc4, stronger effect = lower value 0.964 | S. cerevisiae deletion strains, locus YFL029C, strain CAK1, stronger effect = lower value 0.955 | S. cerevisiae deletion strains, locus YFR003C, strain YPI1, stronger effect = lower value 0.962 | S. cerevisiae deletion strains, locus YFR019W, strain FAB1, stronger effect = lower value 0.834 | S. cerevisiae deletion strains, locus YFR028C, strain CDC14, stronger effect = lower value 0.93 | S. cerevisiae deletion strains, locus YGR040W, strain KSS1, stronger effect = lower value 0.746 | S. cerevisiae deletion strains, locus YGR052W, strain FMP48, stronger effect = lower value 0.804 | S. cerevisiae deletion strains, locus YGR092W, strain DBF2, stronger effect = lower value 0.658 | S. cerevisiae deletion strains, locus YHR079C, strain IRE1, stronger effect = lower value 0.748 | S. cerevisiae deletion strains, locus YHR082C, strain KSP1, stronger effect = lower value 0.731 | S. cerevisiae deletion strains, locus YHR205W, strain SCH9, stronger effect = lower value 0.694 | S. cerevisiae deletion strains, locus YIL147C, strain SLN1, stronger effect = lower value 0.968 | S. cerevisiae deletion strains, locus YJL095W, strain BCK1, stronger effect = lower value 0.815 | S. cerevisiae deletion strains, locus YJL128C, strain PBS2, stronger effect = lower value 0.884 | S. cerevisiae deletion strains, locus YJL157C, strain FAR1, stronger effect = lower value 0.79 | S. cerevisiae deletion strains, locus YJR016C, strain ILV3, stronger effect = lower value 0.954 | S. cerevisiae deletion strains, locus YJR066W, strain TOR1 (second series), stronger effect = lower value 0.829 | S. cerevisiae deletion strains, locus YJR066W, strain TOR1, stronger effect = lower value 0.66 | S. cerevisiae deletion strains, locus YKL048C, strain ELM1, stronger effect = lower value 0.87 | S. cerevisiae deletion strains, locus YKL067W, strain YNK1, stronger effect = lower value 0.851 | S. cerevisiae deletion strains, locus YKL101W, strain HSL1, stronger effect = lower value 0.798 | S. cerevisiae deletion strains, locus YKL193C, strain SDS22, stronger effect = lower value 0.948 | S. cerevisiae deletion strains, locus YKL203C, strain TOR2, stronger effect = lower value 0.745 | S. cerevisiae deletion strains, locus YLR403W, strain SFP1, stronger effect = lower value 0.681 | S. cerevisiae deletion strains, locus YML070W, strain DAK1, stronger effect = lower value 0.81 | S. cerevisiae deletion strains, locus YMR001C, strain CDC5, stronger effect = lower value 0.954 | S. cerevisiae deletion strains, locus YMR205C, strain PFK2 (second series), stronger effect = lower value 0.862 | S. cerevisiae deletion strains, locus YMR277W, strain FCP1, stronger effect = lower value 0.95 | S. cerevisiae deletion strains, locus YNL006W, strain LST8, stronger effect = lower value 0.966 | S. cerevisiae deletion strains, locus YNL161W, strain CBK1, stronger effect = lower value 0.964 | S. cerevisiae deletion strains, locus YNL183C, strain NPR1, stronger effect = lower value 0.872 | S. cerevisiae deletion strains, locus YNL207W, strain RIO2, stronger effect = lower value 0.958 | S. cerevisiae deletion strains, locus YNL222W, strain SSU72, stronger effect = lower value 0.961 | S. cerevisiae deletion strains, locus YOL078W, strain AVO1, stronger effect = lower value 0.961 | S. cerevisiae deletion strains, locus YOL136C, strain PFK27, stronger effect = lower value 0.764 | S. cerevisiae deletion strains, locus YOR061W, strain CKA2, stronger effect = lower value 0.784 | S. cerevisiae deletion strains, locus YOR119C, strain RIO1, stronger effect = lower value 0.732 | S. cerevisiae deletion strains, locus YOR231W, strain MKK1, stronger effect = lower value 0.855 | S. cerevisiae deletion strains, locus YOR329C, strain SCD5, stronger effect = lower value 0.974 | S. cerevisiae deletion strains, locus YPL031C, strain PHO85, stronger effect = lower value 0.742 | S. cerevisiae deletion strains, locus YPL153C, strain RAD53, stronger effect = lower value 0.78 | S. cerevisiae deletion strains, locus YPL204W, strain HRR25, stronger effect = lower value 0.737 | S. cerevisiae deletion strains, locus YPL209C, strain IPL1, stronger effect = lower value 0.965 | S. cerevisiae deletion strains, locus YPR025C, strain CCL1, stronger effect = lower value 0.963 | S. cerevisiae deletion strains, locus YPR106W, strain ISR1, stronger effect = lower value 0.942 | S. cerevisiae deletion strains, locus YPR111W, strain DBF20, stronger effect = lower value 0.938 | S. cerevisiae deletion strains, strain NNK1, stronger effect = lower value 0.951 | S. cerevisiae deletion strains, strain TSCII, stronger effect = lower value 0.967
